Assay results reported in PubChem BioAssay (NCATS).
Results filed as inconclusive are left out. The source made the active and inactive calls. The call rests on the fitted dose curve; in most records, active means well fitted curve in the direction sought with a large enough effect; inconclusive means small, poorly fitted or top-dose-only effect, or another doubt; inactive means no such curve, though single readings can be large; an effect the other way counts as inactive or inconclusive.

What was measured:
[1] = target: Rap guanine nucleotide exchange factor 3 (Homo sapiens) (UniProt O95398); experiment: Confirmatory qHTS for antagonist of cAMP-regulated guanine nucleotide exchange factor 3 (EPAC1) (AID 1645880); details: EPAC1 Rap1B-BODIPY-GDP exchange, fluorescence; activity, negative = inhibition: at 115 µM (top of the series); further: nearly all actives have a fitted effect of over 55% in size; further: potency means the concentration at half of the fitted maximal effect;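 on activity, negative = inhibition: plate controls were DMSO only for no effect and full effect of the ATA control for full effect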
Sequence of Rap guanine nucleotide exchange factor 3 (Homo sapiens) (O95398 whole entry, looked up): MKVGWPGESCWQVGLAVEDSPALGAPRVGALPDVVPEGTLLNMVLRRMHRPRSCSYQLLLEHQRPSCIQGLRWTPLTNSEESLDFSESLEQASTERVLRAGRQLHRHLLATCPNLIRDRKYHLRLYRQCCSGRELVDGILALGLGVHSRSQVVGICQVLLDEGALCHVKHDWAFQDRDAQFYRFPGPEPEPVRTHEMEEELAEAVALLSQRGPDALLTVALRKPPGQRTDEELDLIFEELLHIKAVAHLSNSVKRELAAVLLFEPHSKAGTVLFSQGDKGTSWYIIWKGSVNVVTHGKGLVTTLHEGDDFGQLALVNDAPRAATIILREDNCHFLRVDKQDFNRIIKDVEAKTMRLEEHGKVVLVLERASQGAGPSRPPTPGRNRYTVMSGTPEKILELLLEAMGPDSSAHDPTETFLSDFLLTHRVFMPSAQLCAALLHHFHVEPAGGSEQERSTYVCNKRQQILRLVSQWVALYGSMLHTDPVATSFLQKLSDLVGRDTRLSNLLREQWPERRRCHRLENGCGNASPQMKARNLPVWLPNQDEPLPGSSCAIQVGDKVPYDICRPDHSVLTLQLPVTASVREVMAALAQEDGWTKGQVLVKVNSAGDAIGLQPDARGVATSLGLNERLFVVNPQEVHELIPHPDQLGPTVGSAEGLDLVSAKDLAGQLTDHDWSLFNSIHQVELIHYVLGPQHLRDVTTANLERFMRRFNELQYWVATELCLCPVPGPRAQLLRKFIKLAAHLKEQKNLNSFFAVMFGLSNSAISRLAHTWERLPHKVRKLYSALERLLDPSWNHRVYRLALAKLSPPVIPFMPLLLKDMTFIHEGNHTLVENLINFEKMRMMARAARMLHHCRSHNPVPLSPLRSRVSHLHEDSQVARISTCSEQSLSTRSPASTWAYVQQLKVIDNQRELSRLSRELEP
Summary of the method: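 Nucleotide exchange uses 100 nM EPAC1, 250 nM RAP1B-BODIPY-GDP and 50 uM GDP, with compounds in a concentration-titration series. After 5 min at room temperature, fluorescence (480 nm ex/540 nm em) is read every 5 min for 30 min. Data are normalized to control ATA and DMSO.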

[2] = target: Rap guanine nucleotide exchange factor 3 (Homo sapiens) (UniProt O95398); experiment: Confirmatory qHTS for agonist of cAMP-regulated guanine nucleotide exchange factor 3 (EPAC1) (AID 1645881);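 further: EPAC1 catalysed release of BODIPY-GDP from Rap1B seen as fluorescence loss; 100% = effect of cAMP agonist control; nearly all actives have a fitted effect of over 75% in size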
[3] = target: Rap guanine nucleotide exchange factor 4 (Homo sapiens) (UniProt Q8WZA2); experiment: Confirmatory qHTS for agonist of cAMP-regulated guanine nucleotide exchange factor 4 (EPAC2) (AID 1645884);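 further: nucleotide exchange releases bodipy-GDP from Rap1 and this lowers its fluorescence; on the % scale 0 is the no-effect control and ±100 the full control effect; nearly all actives have a fitted effect of over 65% in size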
Sequence of Rap guanine nucleotide exchange factor 4 (Homo sapiens) (Q8WZA2 whole entry, looked up): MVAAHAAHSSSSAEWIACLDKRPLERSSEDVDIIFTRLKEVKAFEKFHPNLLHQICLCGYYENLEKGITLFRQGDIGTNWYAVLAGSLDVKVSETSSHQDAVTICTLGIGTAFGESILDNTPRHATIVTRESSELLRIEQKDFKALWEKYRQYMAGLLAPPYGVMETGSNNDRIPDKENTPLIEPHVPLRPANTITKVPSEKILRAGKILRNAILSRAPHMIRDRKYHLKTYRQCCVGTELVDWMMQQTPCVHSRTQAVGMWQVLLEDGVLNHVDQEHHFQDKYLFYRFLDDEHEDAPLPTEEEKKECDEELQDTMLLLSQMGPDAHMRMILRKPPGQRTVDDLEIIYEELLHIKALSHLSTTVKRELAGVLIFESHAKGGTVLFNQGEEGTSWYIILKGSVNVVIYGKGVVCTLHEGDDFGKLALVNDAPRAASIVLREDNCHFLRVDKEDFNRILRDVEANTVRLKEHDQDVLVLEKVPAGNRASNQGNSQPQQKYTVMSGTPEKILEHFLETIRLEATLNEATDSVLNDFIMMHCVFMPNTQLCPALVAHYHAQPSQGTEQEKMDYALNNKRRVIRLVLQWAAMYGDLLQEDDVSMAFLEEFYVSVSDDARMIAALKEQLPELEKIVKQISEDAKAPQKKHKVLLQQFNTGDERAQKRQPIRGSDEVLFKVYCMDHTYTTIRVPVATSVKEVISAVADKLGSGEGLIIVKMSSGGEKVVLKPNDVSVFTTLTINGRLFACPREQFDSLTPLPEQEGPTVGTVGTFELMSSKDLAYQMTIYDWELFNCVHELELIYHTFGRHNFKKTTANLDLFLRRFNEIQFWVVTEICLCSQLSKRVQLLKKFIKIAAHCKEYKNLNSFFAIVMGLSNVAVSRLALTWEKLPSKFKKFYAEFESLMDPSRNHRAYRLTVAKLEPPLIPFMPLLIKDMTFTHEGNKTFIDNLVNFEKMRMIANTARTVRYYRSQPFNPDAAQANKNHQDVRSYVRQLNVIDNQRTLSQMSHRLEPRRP

[4] = target: Rap guanine nucleotide exchange factor 4 (Homo sapiens) (UniProt Q8WZA2); experiment: Confirmatory qHTS for antagonist of cAMP-regulated guanine nucleotide exchange factor 4 (EPAC2) (AID 1645885); further: nearly all actives have a fitted effect of over 25% in size; further: potency means the concentration at half of the fitted maximal effect; on activity change, negative = inhibition: on the % scale 0 is the no-effect control and ±100 the full control effect
[5] = target: Rap guanine nucleotide exchange factor 3 (Homo sapiens) (UniProt O95398); experiment: Counterscreen qHTS for antagonist of cAMP-regulated guanine nucleotide exchange factor 3 (EPAC1) (AID 1645888);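 further: fluorescence loss as bound BODIPY-GDP is released from Rap1B; % of control where 0% means no effect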
Summary of the method: (§1)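 Rap1B–BODIPY-GDP (250 nM) with 50 uM GDP; compounds pin-transferred to 9.74 nM–152 uM final (activator) or from 7.32 nM upwards (inhibitor). Fluorescence Ex/Em 480/540 nm read at 5 and 30 min, then after adding cAMP or buffer, at room temperature.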

[6] = target: Rap guanine nucleotide exchange factor 3 (Homo sapiens) (UniProt O95398); experiment: Counterscreen qHTS for agonist of cAMP-regulated guanine nucleotide exchange factor 3 (EPAC1) (AID 1645889); further: % of control where 0% means no effect; nearly all actives have a fitted effect of over 40% in size
Summary of the method: as §1

Cc1ccc(C(=O)N2CCN(c3ccccc3)CC2)cc1S(=O)(=O)N1CCOCC1
inactive: Potency [1] | Potency [2] | Potency [3] | Potency [4] | Potency [5] | Potency [6]

CCCc1nc2ccc(C(=O)OC)cn2c1Cc1ccccc1
inactive: Potency [1] | Potency [2] | Potency [3] | Potency [5] | Potency [6]
active: Potency [4] 33.8 µM

Cc1sc2ncnc(N3CCC(C(=O)Nc4ccccc4C(C)(C)C)CC3)c2c1C
inactive: Potency [1] | Potency [2] | Potency [3] | Potency [4] | Potency [5] | Potency [6]

C/C(Cc1ccccc1)=N\NC(=O)c1cccnc1
inactive: Potency [1] | Potency [2] | activation [3] 21.1% [at 17.1 µM, percent relative to cAMP agonist control] | Potency [4] | activity change, negative = inhibition [5] -5.84% [at 30.8 µM] | activation [6] 15.7% [at 30.8 µM]

COC(=O)c1cc2sc(C)cc2n1Cc1ccc(F)cc1Cl
inactive: Potency [1] | Potency [2] | Potency [3] | Potency [4] | Potency [5] | Potency [6]

CC1(C(=O)NS(=O)(=O)c2ccc3c(c2)CCO3)CCN1C(=O)C1(c2ccc(Cl)cc2)CCC1 (stereo not given)
active: Potency [1] 39.8 µM
inactive: Potency [2] | activation [3] 1.36% [at 17.1 µM, percent relative to cAMP agonist control] | Potency [4] | activity change, negative = inhibition [5] -29.8% [at 30.8 µM] | activation [6] 34% [at 30.8 µM]

O=C(c1ccco1)N(CCC(c1ccccc1)c1ccco1)Cc1ccccc1 (stereo not given)
active: Potency [1] 44.7 µM
inactive: Potency [2] | activation [3] 1.75% [at 17.1 µM, percent relative to cAMP agonist control] | Potency [4] | activity change, negative = inhibition [5] -8.3% [at 30.8 µM] | activation [6] 15.8% [at 30.8 µM]

CCN1C(=O)/C(=C/c2ccc(OCc3ccc(C(=O)O)cc3)c(Cl)c2)NC1=S
inactive: Potency [2] | Potency [3] | Potency [4] | Potency [5] | Potency [6]
active: Potency [1] 42.6 µM

COc1ccc(S(=O)(=O)N2CCCCC2)cc1C(C)C
inactive: Potency [1] | Potency [2] | Potency [3] | Potency [5] | Potency [6]
active: Potency [4] 8.49 µM

Cc1ccc(S(=O)(=O)NN2C(=O)/C(=C/c3cccnc3)SC2=S)cc1
active: Potency [1] 42.6 µM
inactive: Potency [2] | Potency [3] | Potency [4] | Potency [5] | Potency [6]

Cn1cc([C@]2(O)C(=O)Nc3c(F)cccc32)c2ccccc21
inactive: Potency [1] | Potency [2] | Potency [3] | Potency [4] | Potency [5] | Potency [6]

O=C(Nc1ncccc1O)c1ccc2c(c1)OCCO2
inactive: Potency [1] | Potency [2] | activation [3] 2.78% [at 17.1 µM, percent relative to cAMP agonist control] | Potency [4] | activity change, negative = inhibition [5] 6.79% [at 30.8 µM] | activation [6] 22.4% [at 30.8 µM]

Cc1ccc(C2CC(=O)Oc3cc(C)c(Br)c(C)c32)cc1 (stereo not given)
inactive: Potency [1] | Potency [2] | Potency [3] | Potency [5] | Potency [6]
active: Potency [4] 2.13 µM

COc1ccc2nc3oc(C(=O)Nc4cccc(C(F)(F)F)c4)cc3cc2c1
inactive: Potency [1] | Potency [2] | Potency [3] | Potency [4] | Potency [5] | Potency [6]

CSc1ccccc1C(=O)Nc1ccc(C)cc1C
inactive: Potency [1] | Potency [2] | activation [3] -2.17% [at 17.1 µM, percent relative to cAMP agonist control] | Potency [4] | activity change, negative = inhibition [5] -16.8% [at 30.8 µM] | activation [6] -3.4% [at 30.8 µM]

CCN1CCN(c2ccc(S(=O)(=O)N3CCCCC3)cc2NC(=O)C(C)Oc2ccc(F)cc2)CC1 (stereo not given)
inactive: Potency [1] | Potency [2] | Potency [3] | Potency [4] | Potency [5] | Potency [6]

COc1cc(NC(=O)C2CCCCC2)c(OC)cc1NC(=O)CN1CCCCC1
inactive: Potency [1] | Potency [2] | activation [3] 4.14% [at 17.1 µM, percent relative to cAMP agonist control] | Potency [4] | activity change, negative = inhibition [5] -6.17% [at 30.8 µM] | activation [6] 11.1% [at 30.8 µM]

Cn1c(C(O)c2ccc(Br)cc2)nc(Cl)c1Cl (stereo not given)
inactive: Potency [1] | Potency [2] | activation [3] -7.53% [at 17.1 µM, percent relative to cAMP agonist control] | Potency [4] | activity change, negative = inhibition [5] -0.272% [at 30.8 µM] | activation [6] 8.17% [at 30.8 µM]

COc1cc2c(c(OC)c1OC)C(c1ccc3c(c1)OCO3)CC(=O)O2 (stereo not given)
inactive: Potency [1] | Potency [2] | activation [3] 4.62% [at 17.1 µM, percent relative to cAMP agonist control] | Potency [4] | activity change, negative = inhibition [5] -9.71% [at 30.8 µM] | activation [6] 18.7% [at 30.8 µM]

CCCCn1c(N)c(N(CCOC)C(=O)c2cccc(S(=O)(=O)N(C)c3ccc(C)cc3)c2)c(=O)[nH]c1=O
inactive: Potency [1] | Potency [2] | activation [3] -4.77% [at 17.1 µM, percent relative to cAMP agonist control] | Potency [4] | activity change, negative = inhibition [5] 3.57% [at 30.8 µM] | activation [6] 14.6% [at 30.8 µM]

CC1=C(CO)C(=O)OC([C@@H](C)C2CC[C@H]3C4C[C@H]5O[C@]56[C@@H](O)C=CC(=O)[C@]6(C)C4CC[C@]23C)C1 (stereo not given in full)
active: Potency [1] 84.9 µM
inactive: Potency [2] | Potency [3] | Potency [4] | Potency [5] | Potency [6]

Cc1cc(-c2nn(-c3ccccc3F)cc2CN2CCCC(O)C2)c(C)s1 (stereo not given)
inactive: Potency [1] | Potency [2] | activation [3] 2.57% [at 17.1 µM, percent relative to cAMP agonist control] | Potency [4] | activity change, negative = inhibition [5] -17.9% [at 30.8 µM] | activation [6] 23.9% [at 30.8 µM]

N#Cc1c(-c2cccs2)nc(SCc2ccc(Cl)cc2)[nH]c1=O
active: Potency [1] 42.6 µM
inactive: Potency [2] | Potency [3] | Potency [4] | Potency [5] | Potency [6]

CCOC(=O)c1sc2nc(NC(=O)COc3ccccc3)sc2c1C
inactive: Potency [1] | Potency [2] | activation [3] 1.9% [at 17.1 µM, percent relative to cAMP agonist control] | Potency [4] | activity change, negative = inhibition [5] -6.87% [at 30.8 µM] | activation [6] 25% [at 30.8 µM]

CCOC(=O)C1(c2ccccc2)SC(C(=O)OCC)(c2ccccc2)S1 (stereo not given)
inactive: Potency [1] | Potency [2] | Potency [3] | Potency [5] | Potency [6]
active: Potency [4] 53.6 µM

COc1cccc(/C=N/NC(=O)c2cc3cc([N+](=O)[O-])ccc3s2)c1O
active: Potency [1] 35.5 µM
inactive: Potency [2] | activation [3] 10.9% [at 17.1 µM, percent relative to cAMP agonist control] | Potency [4] | activity change, negative = inhibition [5] -2.63% [at 30.8 µM] | activation [6] 26.8% [at 30.8 µM]

O=c1c(-c2ccc(F)cc2)[n+]([O-])c2ccccc2n1OCc1ccccn1
inactive: Potency [1] | Potency [2] | activation [3] -8.77% [at 17.1 µM, percent relative to cAMP agonist control] | Potency [4] | activity change, negative = inhibition [5] 1.53% [at 30.8 µM] | activation [6] 6.02% [at 30.8 µM]

COc1cccc(-n2ccn(CC(=O)NCc3ccc(C)cc3)c(=O)c2=O)c1
inactive: Potency [1] | Potency [2] | Potency [3] | Potency [4] | Potency [5] | Potency [6]

O=S(=O)(O)c1cccc(N=Nc2c(O)ccc3ccccc23)c1
inactive: Potency [2] | Potency [3] | Potency [5] | Potency [6]
active: Potency [1] 37.9 µM | Potency [4] 23.9 µM

CCc1nc2c(OCc3ccc(C(=O)N(C)C)cc3)cccn2c1N(C)C(=O)c1ccc(C)cc1
inactive: Potency [1] | Potency [2] | activation [3] 2.55% [at 17.1 µM, percent relative to cAMP agonist control] | Potency [4] | activity change, negative = inhibition [5] -28.5% [at 30.8 µM] | activation [6] 21.1% [at 30.8 µM]

O=S(=O)(NCC1(N2CCOCC2)CCCCC1)c1ccc(Cl)cc1C(F)(F)F
inactive: Potency [1] | Potency [2] | Potency [3] | Potency [4] | Potency [5] | Potency [6]

CN(C(=O)CSc1nc2[nH]ncc2c(=O)[nH]1)c1ccccc1
inactive: Potency [1] | Potency [2] | activation [3] 1.67% [at 17.1 µM, percent relative to cAMP agonist control] | Potency [4] | activity change, negative = inhibition [5] -21.3% [at 30.8 µM] | activation [6] -11.1% [at 30.8 µM]

O=C1CCC([N+](=O)[O-])C(c2cccc3ccccc23)N1 (stereo not given)
inactive: Potency [1] | Potency [2] | activation [3] 0% [at 17.1 µM, percent relative to cAMP agonist control] | Potency [4] | activity change, negative = inhibition [5] -21.9% [at 30.8 µM] | activation [6] 45.7% [at 30.8 µM]

COc1cc(/C=C(\C#N)c2nc3ccc(C)cc3[nH]2)cc([N+](=O)[O-])c1O
inactive: Potency [2] | Potency [3] | Potency [5] | Potency [6]
active: Potency [1] 33.8 µM | Potency [4] 75.7 µM

COc1cccc(OC)c1C(=O)NC(=S)NNC(=O)[C@H]1C[C@@H]1c1ccccc1
inactive: Potency [1] | Potency [2] | Potency [3] | Potency [4] | Potency [5] | Potency [6]

CCOC(=O)C1CCCN(C(=O)C2(c3ccc(Cl)cc3)CCCC2)CC1 (stereo not given)
inactive: Potency [1] | Potency [2] | Potency [3] | Potency [4] | Potency [5] | Potency [6]

COc1ccc(C2c3ccsc3CCN2C(C)=O)cc1 (stereo not given)
inactive: Potency [1] | Potency [2] | Potency [3] | Potency [4] | Potency [5] | Potency [6]

COc1ccccc1N1CCN(S(=O)(=O)c2ccc3c(c2)NC(=O)C(C)C(=O)N3)CC1 (stereo not given)
inactive: Potency [1] | Potency [2] | Potency [3] | Potency [4] | Potency [5] | Potency [6]

COc1cccc(C(=O)NC(=S)N2c3ccccc3CC2C)c1OC (stereo not given)
inactive: Potency [1] | Potency [2] | activation [3] 5.75% [at 17.1 µM, percent relative to cAMP agonist control] | Potency [4] | activity change, negative = inhibition [5] -1.25% [at 30.8 µM] | activation [6] 14.2% [at 30.8 µM]

CSc1ccc(CCNC(=O)c2csc3c2CCCCC3)cc1
inactive: Potency [1] | Potency [2] | Potency [3] | outcome [4] inactive [at 12.7 µM] | Potency [5] | Potency [6]
